PubChem BioAssay (EPA / NIEHS)
Results filed as inconclusive are left out. The source made the active and inactive calls. Rule for the calls, unless noted: active = hit-call score of the fitted dose curve at least 0.9, where 1 is the maximum; inactive = score below 0.9.

Legend:
[1] = ATG_NF_kB_CIS: Attagene CIS-FACTORIAL HepG2 Assay for human Nuclear Factor Kappa B (NF-kB) (AID 2282991); conditions: HepG2 Attagene cis-factorial NF-kB reporter mRNA; actives raise or lower the signal
In short: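 After 24 h compound incubation, transfected HepG2 cells yield total RNA; reporter cDNA is PCR-amplified, end-labelled with 6-FAM, HpaI-digested and analysed on a genetic analyser. Endogenous factor activity, DMSO-referenced bidirectional fit.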

[2] = ATG_NRF2_ARE_CIS: Attagene CIS-FACTORIAL HepG2 Assay for human Nuclear Factor Erythroid 2 Related Factor 2 (NFR2) response to Antioxidant Response Elements (ARE) (AID 2282992); conditions: HepG2 Attagene ARE/NRF2 reporter, transcription factor activity; actives raise or lower the signal;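 for AC50: reporter mRNA level measured by RT-PCR and capillary electrophoresis fluorescence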
In short: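 Using transiently transfected HepG2 cells exposed for 24 h, reporter mRNA levels were determined by RT-PCR with fluorescent primer extension and capillary electrophoresis, analysed for gain or loss of signal against DMSO.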

[3] = ATG_Oct_MLP_CIS: Attagene CIS-FACTORIAL HepG2 Assay for human Octamer-Binding Transcription Factor (Oct) (AID 2282993); conditions: HepG2 Attagene cis-factorial Oct reporter, mRNA; actives raise or lower the signal
In short: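 HepG2, transient MRTU transfection, cis promoter elements; 24 h dosing; RT-PCR/CE fluorescence read-out of reporter mRNA; fit both directions vs DMSO.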

[4] = target: Cellular tumor antigen p53 (Homo sapiens) (UniProt P04637); assay: ATG_p53_CIS: Attagene CIS-FACTORIAL HepG2 Assay for human p53 Transcription Factor (AID 2282994); conditions: HepG2 p53 cis-element reporter, Attagene mRNA; actives raise or lower the signal
In short: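 In HepG2 cells, reporter transcription units under cis-regulatory promoters were transiently introduced. Following 24 h treatment, RNA was processed to labelled, digested cDNA fragments read by capillary electrophoresis; fitting was bidirectional versus DMSO.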

[5] = target: human Peroxisome Proliferator-activated Receptor delta (PPARd), PPARD (gene 5467) (UniProt Q03181); assay: ATG_PPARd_TRANS: Attagene TRANS-FACTORIAL HepG2 Assay for human Peroxisome Proliferator-activated Receptor delta (PPARd) (AID 2283002; active = hit-call score of the fitted dose curve at least 0.9, where 1 is the maximum)
In short: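 Read-out is induced reporter mRNA, quantified by RT-PCR with fluorescent labelling and capillary electrophoresis after 24 h dosing. Cells are HepG2 transiently carrying multiple GAL4-UAS reporter units driven by exogenous NR-GAL4 chimeras; DMSO serves as baseline.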

Chain of human Peroxisome Proliferator-activated Receptor delta (PPARd), PPARD (gene 5467) (Q03181 whole entry, looked up, the tested form may be a part): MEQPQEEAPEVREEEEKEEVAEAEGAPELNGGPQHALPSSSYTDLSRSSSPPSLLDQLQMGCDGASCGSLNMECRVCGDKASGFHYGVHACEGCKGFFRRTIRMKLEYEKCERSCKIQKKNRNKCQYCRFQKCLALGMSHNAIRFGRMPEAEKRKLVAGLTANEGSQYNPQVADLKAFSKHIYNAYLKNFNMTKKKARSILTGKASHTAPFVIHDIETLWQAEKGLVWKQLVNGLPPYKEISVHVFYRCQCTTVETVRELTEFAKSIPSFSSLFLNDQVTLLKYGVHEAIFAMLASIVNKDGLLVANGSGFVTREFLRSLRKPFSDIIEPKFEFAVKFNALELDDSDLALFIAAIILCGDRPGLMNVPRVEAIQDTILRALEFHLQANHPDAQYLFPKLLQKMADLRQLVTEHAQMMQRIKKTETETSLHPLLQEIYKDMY
Chain of Cellular tumor antigen p53 (Homo sapiens) (P04637 whole entry, looked up, the tested form may be a part): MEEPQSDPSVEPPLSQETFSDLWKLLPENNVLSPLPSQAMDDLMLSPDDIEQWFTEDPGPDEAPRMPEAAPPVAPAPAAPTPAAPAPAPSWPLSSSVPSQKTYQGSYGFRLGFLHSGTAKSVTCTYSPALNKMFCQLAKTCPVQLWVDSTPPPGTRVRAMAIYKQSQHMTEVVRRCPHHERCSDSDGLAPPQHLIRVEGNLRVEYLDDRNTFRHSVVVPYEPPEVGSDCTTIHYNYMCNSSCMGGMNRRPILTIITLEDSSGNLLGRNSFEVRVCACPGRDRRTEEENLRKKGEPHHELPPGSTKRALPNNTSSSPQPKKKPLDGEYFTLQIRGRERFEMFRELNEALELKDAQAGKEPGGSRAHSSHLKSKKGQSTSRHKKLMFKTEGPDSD

SMILES	AC50 [1]	AC50 [2]	outcome [3]	outcome [4]	outcome [5]	outcome [1]	outcome [2]
CCC(=O)C=Cc1ccc(OC)cc1	100 µM (active)	27.1 µM (active)	inactive	inactive	inactive		
Cc1cc(Cc2cc(C)cc(C(C)(C)C)c2O)c(O)c(C(C)(C)C)c1			inactive	inactive	inactive	inactive	inactive
CCC(=O)O			inactive	inactive	inactive	inactive	inactive
